Calb biofilm kill – kills Candida albicans biofilms. C. albicans biofilm + clotrimazole, Alamar Blue. inhibition, % at 6 µM. hit rate 0.14% among 85,000. AID 834;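 active = inhibition above 20%; inactive = inhibition below 20%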;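 also: preformed 24 hr biofilms exposed to compound for 48 hr; 0% = biofilm without compound and 100% = blank killed by clotrimazole plus chlorhexidine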
ERa SRC1 pot – enhances coactivator binding to human estrogen receptor alpha | coactivator binding (% of control), % at 25.6 µM | hit rate 1.3% among 86,000 | TR-FRET ERalpha-LBD/SRC-Cy5 coactivator binding, 2 h; 100 = basal binding, no effect | P03372; in the data active = activity above about 200%;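 also: binding measured in presence of low estradiol as agonist stimulus; 0% = peptide alone without receptor and 100% = receptor with peptide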
Target sequence (P03372 whole entry, looked up, the tested form may be a part): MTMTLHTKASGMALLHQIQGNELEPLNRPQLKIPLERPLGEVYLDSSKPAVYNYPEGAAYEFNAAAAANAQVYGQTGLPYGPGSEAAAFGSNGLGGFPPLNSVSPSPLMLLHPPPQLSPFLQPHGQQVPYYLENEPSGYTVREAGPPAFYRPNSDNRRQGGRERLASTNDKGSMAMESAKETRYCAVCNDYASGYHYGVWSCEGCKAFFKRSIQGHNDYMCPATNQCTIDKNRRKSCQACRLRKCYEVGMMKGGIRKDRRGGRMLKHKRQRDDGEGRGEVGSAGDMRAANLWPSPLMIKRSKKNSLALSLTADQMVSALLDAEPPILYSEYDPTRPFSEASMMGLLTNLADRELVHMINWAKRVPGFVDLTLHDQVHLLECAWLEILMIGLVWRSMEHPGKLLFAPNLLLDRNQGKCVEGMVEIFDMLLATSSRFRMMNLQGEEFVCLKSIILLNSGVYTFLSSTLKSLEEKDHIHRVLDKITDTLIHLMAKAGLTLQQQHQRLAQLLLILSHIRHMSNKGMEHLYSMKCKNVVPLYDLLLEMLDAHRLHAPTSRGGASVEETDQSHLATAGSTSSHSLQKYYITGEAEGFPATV
MT1-MMP txn act – MT1-MMP promoter transcription activation; activation factor at 10 µM; AID 750; hit rate 0.16% among 86,000; HT1080 MT1-MMP promoter luciferase reporter, luminescence, overnight; hits give high values;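 active = activation factor of at least 2 for MT1-MMP transcription at 10 µM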
Smad3 FoxH1 inh – blocks human Smad3 binding to FoxH1 peptide | inhibition, % at 25 µM | TR-FRET Smad3/Dy647-FoxH1 peptide binding, europium anti-His | P84022 | hit rate 0.29% among 88,000;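 active = compounds that reduce the energy-transfer binding signal between the protein and its labelled peptide by more than half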;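 also: 0% = Smad3 plus labelled peptide maximal FRET and 100% = peptide-only background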
ERa coact inh – ER-alpha (human) coactivator binding inhibition. hit rate 1.7% among 86,000. AID 629. TR-FRET ER-alpha LBD / SRC-1 peptide, estradiol-bound. inhibition, % at 25.6 µM. P03372; in the data active = inhibition above about 50%;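 also: 0% = receptor plus peptide control and 100% = peptide only without receptor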
ERb coact inh – ER-beta (human) coactivator binding inhibition; hit rate 1.3% among 86,000; TR-FRET ER-beta LBD / SRC1-Cy5 peptide binding; receptor agonist-loaded with 1 µM estradiol; AID 633; inhibition, % at 25.6 µM;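 active = compounds whose percent inhibition of the receptor-coactivator binding signal exceeds about 50% in the single-dose screen, limit read from the data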;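 also: 0% = receptor plus peptide wells without compound and 100% = peptide-only wells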
* marks the source's active call; other numbers are inactive results; / = not tested or not shown; [ ] = dose if it differs, or a comment. Most compounds without a hit are left out; they make up all but 3.8% or so of the library.

SMILES	Calb biofilm kill	ERa SRC1 pot	MT1-MMP txn act	Smad3 FoxH1 inh	ERa coact inh	ERb coact inh
O=S(=O)(c1ccccc1)N1CN2CN(C1)CN(S(=O)(=O)c1ccccc1)C2	/	/	/	4	/	/
CCn1c(C)nc2cc(-c3nnc(-c4c(-c5ccccc5)noc4C)o3)ccc21	2	373*[fluorescence artefact?]	1.1	15	-18	-3
COc1ccc(C(=S)N2CCCCCC2)cc1	6	109	1.3	7	-1	-2
Cc1cc(NC(=O)COc2cccc3cccnc23)no1	-1	52	1.1	-7	64*[fluorescence artefact?]	50*[fluorescence artefact?]
CCC(=O)N1C(C(=O)NCc2ccc(OC)cc2)CSC1c1ccc(OC)cc1 (configuration not stated)	4	95	/	-3	-6	-5
C[C@@H]1O[C@H](O)[C@@H](O)[C@H](O)[C@H]1O	/	/	/	10	/	/
CCCS(=O)(=O)N1CCC(C(=O)NCCN2CCCC2)CC1	8	103	1.1	7	-4	81*[fluorescence artefact?]
NC(=[SH+])[N-]/N=C/c1ccccn1.O=S(=O)(O)O.[Fe]	/	/	/	50	/	/
CC(CNC(=O)CC(C)(C)C)NC(=O)CC(C)(C)C (configuration not stated)	4	114	1.3	-4	-8	-16
CN(CC(=O)NC(=O)NCc1ccco1)Cc1nc2ccccc2c(=O)[nH]1	0	71	1	13	61*	43
O=c1c2cc(N3CCOCC3)ccc2[nH]c(=S)n1Cc1cccc(Cl)c1	7	127	1.1	-31	3	0
CC1(C)O[C@@H]2O[C@H]([C@@H]3COC(C)(C)O3)[C@H](N)[C@@H]2O1	/	/	/	10	/	/
COC(=O)C1=C(CCc2ccccc2)NC(=O)NC1c1ccc(Br)cc1 (configuration not stated)	/	/	1.1	/	/	/
COc1ccc2c(Cl)c(C(=O)NCCCn3ccnc3)sc2c1Cl	4	276*	1.1	-16	12	-5
Cc1ccc(C)c(-c2nc3ccc(N)cc3[nH]2)c1	4	116	1.3	10	0	-5
OC[C@H](CCc1c[nH]c2ccccc12)c1c[nH]c2ccccc12	/	/	/	4	/	/
Cc1cc(-c2ccccc2)nc(N2CCC(C(=O)NCC3CCCCC3)CC2)n1	-3	102	1.3	-2	0	7
Cc1ccc2cc(C#N)c(N3CCCN(S(=O)(=O)c4ccccc4)CC3)nc2c1C	3	363*[fluorescence artefact?]	1.1	9	39	55*[fluorescence artefact?]
Cc1cccnc1NC(=O)CSc1nnc(Cc2ccccc2)o1	-3	100	1.1	5	17	-1
COc1ccc(NS(=O)(=O)c2ccc(C)c(C(=O)O)c2)cc1	4	96	1.1	5	14	20
Cc1nn(C)c(C)c1CN(C)C(=O)c1cnn2c1NC(c1ccccc1)CC2C(F)(F)F (configuration not stated)	9	100	1	11	4	56*
O=C(CCn1nc(-c2ccc(Cl)cc2)ccc1=O)NCCCN1CCCCCC1	1	99	/	2	74*[fluorescence artefact?]	31
O=C(N/N=C/c1ccc2c(c1)CCC2)c1ccccc1O	/	/	/	-8	/	/
O=C(Cc1cccs1)Nc1ccc(-c2nnn(CC(=O)N3CCOCC3)n2)cc1	4	16	1.3	-4	96*[fluorescence artefact?]	93*
COCCNC(=O)[C@H](C)/C=C(\I)C(NC(=O)OCc1ccccc1)c1ccc(C(=O)OC)cc1 (some centres not stated)	/	/	1.1	/	/	/
SMILES	Calb biofilm kill	ERa SRC1 pot	MT1-MMP txn act	Smad3 FoxH1 inh	ERa coact inh	ERb coact inh
O=C1CC(c2ccco2)Cc2nc(Nc3nc(-c4ccccc4)c4ccccc4n3)ncc21 (configuration not stated)	2	98	1.1	-2	43	51*[fluorescence artefact?]
O=C1c2ccccc2C(=O)c2c(NC3CCCCC3)ccc(Nc3ccc(S(=O)(=O)O)cc3)c21	/	/	/	-1	/	/
C1CCC(c2nn3c(-c4n[nH]c5c4CCC5)nnc3s2)CC1	-3	20	0.9	12	75*	61*
COC(=O)C(CCCCNC(=O)OCc1ccccc1)NC(=O)CN (configuration not stated)	4	114	1.1	6	91*[fluorescence artefact?]	-11
O=C(Nc1ccc2c(c1)nc1n2CCSC1)c1ccco1	1	123	0.5	44	80*	61*[fluorescence artefact?]
COC(=O)[C@@]1(Cc2ccc(OC)cc2)[C@H]2c3cc(C(=O)N(C)C)n(Cc4ccc(O)c(OC)c4)c3C[C@H]2CN1C(=O)c1ccccc1	/	/	1.1	/	/	/
N#C[C@@H](N=Nc1ccccc1C(=O)O)C(N)=O	/	/	/	12	/	/
COC(=O)[C@@]1(Cc2ccccc2)[C@H]2c3cc(C(=O)N(C)C)n(Cc4ccc(S(C)(=O)=O)cc4)c3C[C@H]2CN1C(=O)c1ccccc1	/	/	1.1	/	/	/
O=C(Nc1ccc(N2CCOCC2)cc1)c1ccncc1	2	84	1.7	-8	-2	20
O=C(Nc1ccc(-n2nncc2-c2ccco2)cc1)c1cc2ccccc2oc1=O	0	186	1.1	43	69*	65*[fluorescence artefact?]
Cc1noc(C)c1COC(=O)c1cc2c3ccccc3n(C)c2s1	4	751*	1.1	6	-80	-49
CCCCN1C(=O)NC(c2ccc(OC)cc2)C(C(=O)OCc2ccccc2)=C1C (configuration not stated)	/	/	1.2	/	/	/
N#Cc1c(-c2ccco2)cc(-c2ccccn2)nc1N	8	28	1.3	12	78*[fluorescence artefact?]	63*[fluorescence artefact?]
C/C(=N\O)c1ccc2cc(Br)c3ccccc3c2c1	/	/	/	12	/	/
Oc1ccc(Cl)cc1-c1cc(-c2ccco2)[nH]n1	3	48	1.4	-8	0	11
Cc1ccc2ccc(C3C(=O)c4ccccc4C3=O)nc2c1	2	395*	1.3	31	11	2
O=C(O)[C@@H]1[C@H]2C[C@H]([C@@H](Br)[C@H]2N2C(=O)CCC2=O)[C@@H]1C(=O)O	/	/	/	12	/	/
O=C1CC(c2ccco2)=Nc2ccccc2N1	2	106	1.1	-5	-4	-11
O=C(Nc1ccccc1C(=O)O)c1cncc(Br)c1	-3	77	1	-6	-9	-3
COC(=O)c1ccc2c(=O)n(CCCCCC(=O)NCc3ccccn3)c(=O)[nH]c2c1	1	129	1.2	5	-2	-16
CCCCCCn1cnc2c(c1=O)c1nc3ccccc3nc1n2/N=C/c1ccco1	6	51	1	-10	22	26
Cc1nc2c(ccc3nc(NC(=O)c4ccc5c(c4)OCCO5)sc32)s1	8	201*[fluorescence artefact?]	0.3	-5	75*[fluorescence artefact?]	58*[fluorescence artefact?]
CN1CCCN(C)C1c1cc([N+](=O)[O-])ccc1O	/	/	/	-44	/	/
CC(C)(C)COS(=O)OCC(C)(C)C	/	/	/	3	/	/
CCSc1nnc(NC(=O)c2ccccn2)s1	3	92	0.9	6	10	-4
Clc1ccc(-c2nnc3sc(-c4ccccn4)nn23)cc1	4	105	0.9	-2	9	7
